Screening results: PubChem, National Center for Advancing Translational Sciences (NCATS)
DT40 TDP1 CPT = growth inhibition of DT40 Tdp1-/-;hTDP1 cells with camptothecin (screen for TDP1 inhibitors). chicken DT40 Tdp1-/-;hTDP1 cells + 20 nM CPT, ATP luminescence, 48 h. Potency, µM (titrated, usually from 46.2 µM), without a hit: at the top dose activity change, negative = growth inhibition, hits mostly inhibitors. 420,000 tested, 12% active. AID 686979; also: potency is read from the fitted curve at half-maximal effect; nearly all actives have a fitted effect of over 55% in size
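Chicken DT40 Tdp1-/- cells complemented with human TDP1, 400 cells/well, exposed to compounds plus 20 nM camptothecin for at least 48 h at 37 C; viability read as ATP content by CellTiter-Glo luminescence.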
HT1080-NT tox = kills 2HG-producing HT-1080-NT fibrosarcoma cells. HT-1080-NT fibrosarcoma viability, CellTiter-Glo ATP luminescence, 48 h. Potency, µM (doses to about 46.1 µM), inactives show at the top dose activity, negative = less viability, actives largely listed as cytotoxic. 360,000 tested, 1.6% active. AID 686970;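 also: NT is the 2HG producing partner of a matched IDH1 knockdown line; potency is read from the fitted curve at half-maximal effect; 0% = DMSO-treated cells and -100% = media-only wells without cells; nearly all actives have a fitted effect of over 55% in size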
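Viability by CellTiter-Glo luminescence after 48 h compound exposure at 37C of HT-1080-NT cells (750/well, RPMI, 5% FBS). % activity scaled between DMSO wells and medium-only wells, then curve-fitted and categorized by curve class.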
IL-1B inflam inh = inflammasome signaling inhibition, IL-1 beta readout | THP-1 LPS/ATP IL-1B secretion, AlphaLISA, 16 h; active compounds read low | activity change, % at 57.5 µM | 360,000 tested, 4.7% active; in the data active = activity change below about -50%; inconclusive = mostly about -30% to -49%
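THP-1 cells pretreated 1 hr with compounds (up to 57.5 uM final), then stimulated with LPS (250 ng/mL final) plus ATP (1.25 mM final); secreted IL-1B measured by AlphaLISA after 16 hr, decreased signal indicating inhibition.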
HT1080 IDH1KD tx = HT-1080 IDH1 knockdown cell toxicity (counter line); 360,000 tested, 2% active; AID 686971; HT-1080 IDH1 knockdown viability, ATP luminescence, 48 h; Potency, µM (top dose mostly 46.1 µM), inactives show at the top dose activity, negative = toxicity, actives largely listed as cytotoxic;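 also: potency is read from the fitted curve at half-maximal effect; 0% = DMSO wells and -100% = cell-free medium wells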
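In this qHTS, HT-1080 cells depleted of IDH1 are exposed for 48 h at 37 °C to compound titrations. Toxicity is scored from CellTiter-Glo luminescence, with DMSO as full viability and medium alone as none.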
DT40 TDP1 no CPT = qHTS for Inhibitors of human tyrosyl-DNA phosphodiesterase 1 (TDP1): qHTS in cells in absence of CPT; DT40 Tdp1-/- hTDP1 cells, no CPT, ATP luminescence, 48 h; Potency, µM (doses to about 46.2 µM), without a hit: at the highest dose activity change, negative = growth inhibition, usual class: inhibitors; 420,000 tested, 15% active; also: potency is read from the fitted curve at half-maximal effect; nearly all actives have a fitted effect of over 55% in size
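DT40 Tdp1-/-;hTDP1 cells, no CPT (DMSO vehicle only), 400 cells/well; compounds pin-transferred; ≥48 hr, 37 °C; CellTiter-Glo 30 min RT dark, luminescence read.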
Starred values were filed as active, the others as inactive; ? = inconclusive; . = no result shown; [ ] = another dose, or the depositor's remark. Hits are enriched below; roughly 19% of the tested compounds scored in any of these assays. Unless noted, calls follow the shape of the dose curve; as a rule, active = well fitted curve in the direction sought with a large enough effect; inconclusive = small, poorly fitted or top-dose-only effect, or another doubt; inactive = no such curve, though single readings can be large; an effect the other way counts as inactive or inconclusive. Unless noted, % is scaled to controls: 0 for no effect and ±100 for the full control effect.

SMILES | DT40 TDP1 CPT | HT1080-NT tox | IL-1B inflam inh | HT1080 IDH1KD tx | DT40 TDP1 no CPT
CCN1CCN(C(=S)Nc2ccccc2Cl)CC1 | 11µM* | 3% | -3 | 7% | ?
CC(NC(=O)CN1c2cccc3cccc(c23)S1(=O)=O)c1ccc(S(N)(=O)=O)cc1 (centres undefined) | -27% | -9% | -11 | -7% | ?
c1ccc(COC(CN2CCCCCC2)CN2CCCCCC2)cc1 | 10µM* | -5% | -19 | -7% | 21µM*
CCOC(=O)[C@]12CCCC=C1N(CCC1=CCCCC1)C(=O)[C@H](CC(=O)NCc1ccc(C)o1)C2 | ? | ? | -26 | ? | 13µM*
O=C(O)c1cccc(NC(=S)N/N=C/c2ccccc2OCc2cccc(Br)c2)c1 | 23µM* | 1% | 7 | 9% | ?
Cc1cnc(SCc2ccc(Cl)cc2Cl)[nH]c1=O | ? | -2% | 3 | -10% | 21µM*
CSc1nc2ccccc2cc1/C=C(\C#N)c1ccc(Cl)c(Cl)c1 | ? | -5% | -20 | -6% | ?
CC(C)(C)SCCNC(=O)/C=C/c1cccc([N+](=O)[O-])c1 | -3% | 11% | -14 | 12% | ?
O=C(/C=C/c1c[nH]c2ccccc12)c1cccc2ccccc12 | 16µM* | ? | -108* | ? | 12µM*
CN(C)c1ccc(CC(=O)N2CCCCC2c2cc(C(=O)Nc3ccccc3)no2)cc1 (centres undefined) | 21µM* | 17% | 0 | 12% | 26µM*
O=C(CC(=O)NCCc1ccccc1)NCCc1ccccc1 | 19% | 3% | 19 | 2% | -15%
Cn1c(N)c(C(=O)COC(=O)COc2ccc(Cl)cc2Cl)c(=O)n(C)c1=O | -23% | -3% | 7 | 4% | -9%
O=C(CN1C(=O)CCC1=O)Nc1cccc2c1C(=O)NC2=O | -8% | -10% | 46 | 2% | -6%
C=Cc1cnc([N+](=O)[O-])n1C | ? | 1% | 8 | 3% | ?
CCc1ccc(S(=O)(=O)NCc2nc(N3CCCC3)c3cccc(C)c3n2)cc1 | 7%[9.04 µM] | . | . | . | ?
S=C(NCCc1ccccc1)NC1CC2CCC(C1)N2Cc1ccccc1 (centres undefined) | ? | -15% | -60* | -8% | ?
CCC1CN(C(=O)N2CCC(C(=O)NCCc3ccc(Cl)cc3)CC2)c2ccccc2O1 (centres undefined) | 16µM* | . | . | . | 15µM*
CCOC(=O)Cn1cc(/C=C/[N+](=O)[O-])c2ccccc21 | 15µM* | ? | -51* | ? | 23µM*
COc1ccc(NC(=O)c2c(NCc3cccc(OC)c3)sc3c2CCCC3)cc1 | ? | . | . | . | 23µM*
COc1ccc(-c2nnc(SCC(=O)Nc3ccc(Cl)cc3)s2)cc1 | -23% | . | . | . | -19%
COC(=O)c1ccc(C)c(NS(=O)(=O)c2ccc(OC)cc2)c1 | 0.29µM* | ? | 0 | ? | 0.23µM*
COc1ccc(C(=O)Nc2ccc(C3=NNC(=O)CC3C)cc2NC(=O)c2ccc(OC)cc2)cc1 (centres undefined) | ? | -10% | ? | -21% | 23µM*
O=C(C[n+]1ccncc1Cl)c1ccc(F)cc1 | 1% | . | . | . | -25%
COc1ccc(-n2c(-c3ccccc3)cc3c2CCCC3=O)cc1 | -28% | -12% | 26 | -10% | ?
CN1c2ccccc2-c2nc3ccccc3n2C1c1ccncc1 (centres undefined) | -21% | -11% | -9 | -1% | ?
SMILES | DT40 TDP1 CPT | HT1080-NT tox | IL-1B inflam inh | HT1080 IDH1KD tx | DT40 TDP1 no CPT
CCN(CC)C(=O)C1CCCN(c2ccc([N+](=O)[O-])cc2/C=N/NC(=O)c2cccc([N+](=O)[O-])c2)C1 (centres undefined) | 21µM* | 3% | ? | 0% | ?
CC1(C)CN(Cc2ccccc2)C(=O)[C@H]1CC(=O)Nc1ccccc1 | -3% | 11% | 0 | 4% | ?
COc1ccc(/C=C/C(=O)N(Cc2ccccc2)c2ccccn2)cc1OC | -2% | 13% | 3 | -1% | -8%
CCN(CC)CCN(C(=O)CCOc1ccccc1)c1nc2c(F)cc(F)cc2s1 | ? | 2% | ? | -2% | 18µM*
Cc1ccc2cc(CN(C(=O)c3ccco3)c3cccc(C)c3C)c(=O)[nH]c2c1 | -28% | 7% | -17 | 14% | ?
COc1cc(C2=NOC(C(=O)NCc3cccs3)C2)cc(OC)c1OC (centres undefined) | 2.3µM* | 5.8µM* | 0 | 7.3µM* | 1.6µM*
CC(=O)Cc1nsc(NC(=O)c2ccc(-c3cc(C(F)(F)F)ccc3Cl)o2)n1 | 21µM* | 11µM* | 16 | 11µM* | 13µM*
COc1ccc2[nH]cc(CCNC(=O)c3cnn(-c4ccc(C)cc4)c3C3CCN(C(=O)OC(C)(C)C)CC3)c2c1 | 9.2µM* | . | . | . | 5.2µM*
O=C1OC(Cc2ccccc2)(c2ccccc2)c2ccccc21 (centres undefined) | -26% | -6% | -4 | 2% | ?
CCCCC[n+]1ccn(C2=C([O-])c3ccccc3C(=O)/C2=N\S(=O)(=O)c2ccccc2)c1 | 15µM* | ? | 20 | 18µM* | 18µM*
CC1(Cc2cc(Cl)ccc2C(F)(F)F)C(=O)Nc2ccc(OC(F)(F)F)cc21 (centres undefined) | 23µM* | ? | -13 | 21µM* | 13µM*
CC(C)=CCN1CCN(CCC2=C(C)CCCC2(C)C)CC1CCO (centres undefined) | ? | -6% | ? | 0% | ?
Cc1cc(SC#N)cc(C)c1NC(=O)CCl | 3.3µM* | 18µM* | -64* | 23µM* | 2.6µM*
CC(C)CC(=O)N1CCN(C(=O)c2ccc(-c3ccccc3)cc2)CC1 | ? | -1% | 10 | -9% | 23µM*
CCc1ccc(CNC(=O)C2CCCN(c3nn4cc(-c5ccc(F)cc5)nc4s3)C2)cc1 (centres undefined) | 16µM* | . | . | . | 16µM*
O=c1cc(CN2CCN(Cc3ccccc3)CC2)c2ccc(O)c(O)c2o1 | 10µM* | ? | 83 | ? | 15µM*
CCOC(=O)CCCC(=O)N1CCOCCOCCOCC1 | 3% | -2% | 10 | 3% | -23%
Cc1oc(=O)oc1CN1CCN(c2cc3c(cc2F)c(=O)c(C(=O)O)c2n3C(C)S2)CC1 (centres undefined) | -22% | . | . | . | -11%
